Sampled rows, rich in hits. Any-hit rate of the full collection: about 11%.
GoLoco inh red: inhibitors of human Gai1-RGS12 GoLoco interaction (red fluorophore) | P63096 | Gai1:RGS12 GoLoco peptide FP, rhodamine, 10 min | Potency, µM (top dose mostly 61.6 µM), actives largely listed as inhibitors | hit rate 0.44% among 230,000 | AID 880; active = well fitted inhibition curve with a large enough effect, not every such curve was filed as active; inactive = no such curve, though single readings can be large or run the other way; also: nearly all actives have a fitted effect of over 30% in size
Target sequence (P63096 whole entry, looked up): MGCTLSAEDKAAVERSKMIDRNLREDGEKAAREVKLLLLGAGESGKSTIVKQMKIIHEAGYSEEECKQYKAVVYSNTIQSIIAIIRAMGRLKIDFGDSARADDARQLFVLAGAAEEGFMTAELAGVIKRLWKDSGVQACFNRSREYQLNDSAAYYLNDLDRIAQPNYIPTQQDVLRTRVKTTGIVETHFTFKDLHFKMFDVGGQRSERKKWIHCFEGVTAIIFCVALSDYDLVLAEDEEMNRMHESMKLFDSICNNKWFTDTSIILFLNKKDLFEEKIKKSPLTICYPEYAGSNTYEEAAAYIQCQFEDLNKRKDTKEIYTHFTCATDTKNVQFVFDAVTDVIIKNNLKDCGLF
PNC inhibitor: inhibitors of perinucleolar compartment assembly; PC3M PTB-GFP, PNC prevalence imaging, 16 h; hits give low values; activity change (PNC), negative = inhibition, % at 10 µM; hit rate 3.1% among 140,000; AID 2417;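 active = readout at or below -70, meaning at least 70% loss of cells showing the perinucleolar compartment, a nuclear body marking cancer cells; inconclusive = readout between -30 and a set limit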
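Read-out is percentage of cells bearing a perinucleolar compartment, from automated 20x imaging of fixed, Hoechst-stained PC3M PTB-GFP cells. Cells were seeded 4 h, then exposed 16 h to compound (23 nl of library stock) in duplicate plates.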
HTT ATP protect: Huntington cell model cytoprotection by ATP luminescence | PC12 HTT-Q103 induced, cytoprotection, ATP luminescence, 40 h | Potency, µM (series often up to 56.4 µM), hits mostly activators | hit rate 0.14% among 230,000 | AID 1471; also: nearly all actives have a fitted effect of over 45% in size
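ATP quantification (ATPlite) reports survival of PC12 cells in which tebufenozide, 100 nM final, switches on Htt exon 1 with 103 glutamines linked to GFP; compounds are titrated.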
ALDH1A1 inh: inhibitors of human aldehyde dehydrogenase 1A1; Potency, µM (highest dose often 75.3 µM), usual class: inhibitors; P00352; Purified ALDH1A1, NADH fluorescence, propionaldehyde substrate; hit rate 7.3% among 220,000; AID 1030; active = well fitted inhibition curve with a large enough effect, not every such curve was filed as active; inconclusive = small, poorly fitted or top-dose-only effect, or another doubt; inactive = no such curve, though single readings can be large or run the other way
HPGD block: blocks human HPGD enzyme activity. Potency, µM, usual class: inhibitors. hit rate 4.3% among 150,000. purified HPGD, NADH fluorescence kinetic, PGE2 substrate. P15428. AID 894; active = well fitted inhibition curve with a large enough effect, not every such curve was filed as active; inconclusive = small, poorly fitted or top-dose-only effect, or another doubt; inactive = no such curve, though single readings can be large or run the other way
Target sequence (P15428 whole entry, looked up): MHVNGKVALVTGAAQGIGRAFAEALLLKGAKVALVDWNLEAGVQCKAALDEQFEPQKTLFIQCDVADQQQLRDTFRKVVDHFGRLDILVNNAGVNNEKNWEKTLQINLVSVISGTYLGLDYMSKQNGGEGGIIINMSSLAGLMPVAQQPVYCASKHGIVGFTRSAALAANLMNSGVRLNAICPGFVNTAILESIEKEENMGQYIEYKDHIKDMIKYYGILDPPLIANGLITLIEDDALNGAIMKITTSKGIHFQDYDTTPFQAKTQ
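NADH formation kinetics: reaction with 30 uM PGE2 and 1 mM NAD+ (final), 20 nM enzyme, Tris-HCl pH 8 with Tween 20, after 15 min compound preincubation at room temperature. Fluorescence change, last versus first of five reads.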
HTT aggregate: reduces HttQ103-GFP aggregates in PC12 cells; AID 1688; Potency, µM (doses to about 46.1 µM), most hits filed as inhibitors; PC12 HttQ103-GFP aggregates, Acumen cytometry, 40 h; hit rate 1.1% among 220,000; also: nearly all actives have a fitted effect of over 60% in size
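PC12 cells with ecdysone-inducible HTT exon1 Q103-GFP, induced by 100 nM tebufenozide, given compounds in a concentration series. GFP aggregates (1–25 um, 6 SD above background) counted in lysates by laser-scanning cytometry, 488 nm excitation.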
A number is an active result; n = inactive; u = inconclusive; x = no result shown; [ ] = dose if it differs, or a comment. Unless noted, calls follow the shape of the dose curve; as a rule, active = well fitted curve in the direction sought with a large enough effect; inconclusive = small, poorly fitted or top-dose-only effect, or another doubt; inactive = no such curve, though single readings can be large; an effect the other way counts as inactive or inconclusive.

SMILES | GoLoco inh red | PNC inhibitor | HTT ATP protect | ALDH1A1 inh | HPGD block | HTT aggregate
CCOC(=O)C1=C(N)N(c2cc(S(=O)(=O)N3CCOCC3)ccc2Cl)C(=O)C1 | n | x | n | 14.1µM | x | n
CN1CCN(CCCN)CC1 | n[14.2 µM] | x | n[10 µM] | n[13.5 µM] | n | x
Cn1cnc2cc(NC(=O)c3cccs3)ccc21 | n | x | n[10 µM] | n | x | n[9.22 µM]
Cc1cc(C)cc(NC(=O)CSc2ccc(-c3ccco3)nn2)c1 | n | u | n[10 µM] | 7.1µM | u | n
CC(C)C(=O)OC1CCS(=O)(=O)c2sccc21 (stereo not given) | n | x | n | n | x | n
CCn1c(SCC(=O)C(C)(C)C)nnc1-c1ccccn1 | n | n | n | 7.1µM | n | n
Cc1cccc(NS(=O)(=O)c2ccc3c(c2)Cc2cc(S(=O)(=O)Nc4cccc(C)c4C)ccc2-3)c1C | n | n | n[10 µM] | n | n | n
CC(=O)c1ccc(NC(=O)c2c(C)nn(-c3ccccc3)c2Cl)cc1 | n | x | n[10 µM] | u | x | n[9.22 µM]
COc1ccc(-c2nc3cnc(Nc4ccccc4)nc3n(CCC#N)c2=O)cc1 | n | x | n | n | n | x
COc1cccc(Nc2ccc(C(=O)O)cc2[N+](=O)[O-])c1 | n | n | n[10 µM] | n | 28.2µM | n
CCOc1ccccc1OCC(=O)Nc1ccc(S(=O)(=O)N(C)C)cc1 | n | -86 | n | n | n | n
COCCn1c(=O)c(-c2ccc(F)cc2)nc2cnc(Oc3ccccc3)nc21 | n | x | n | u | x | x
CC(C)c1ccc(N2C(=O)CC(Sc3nc4ccccc4o3)C2=O)cc1 (stereo not given) | n | n | n | 0.71µM | u | 3.5µM
Cc1ccc2[nH]c(=O)c(CN(Cc3cccs3)Cc3nnnn3Cc3ccccc3)cc2c1 | n | n | n | 14.1µM | u | n[9.22 µM]
CC(OC(=O)c1ccc(O)cc1)C(=O)Nc1cc(C(F)(F)F)ccc1Cl (stereo not given) | n | x | n[10 µM] | x | x | n[9.22 µM]
COc1ccc2nc(C)cc(SCC(=O)N/N=C/c3ccc(O)cc3O)c2c1 | n | n | n[10 µM] | 25µM | n | u
NC1=NC[C@H](CC2CCCCC2)N1CCc1cc(C(F)(F)F)cc(C(F)(F)F)c1 | n | x | n[10 µM] | x | x | n[9.22 µM]
CC1=[N+]([O-])C(C)(C)N(O)C1(C)C | n | x | n[10 µM] | n | x | n[9.22 µM]
COCCn1c(SCC#N)nnc1-c1ccc(OC)cc1 | n | -100.0 | n[10 µM] | n | n | n
O=C(CCl)N(c1ccccc1)C1CCCCC1 | n | x | x | 0.0355µM | x | n
N#C/C(=C/c1ccc([N+](=O)[O-])cc1)C(=O)Nc1ccccc1O | n | n | n[10 µM] | 7.9µM | n | n
Oc1ccc(NCc2ccccc2OCc2ccccc2F)cc1 | n | n | n | 18µM | n | n
CC(=O)Nc1ccc(NC(=O)CSc2ccc(-c3ccco3)nn2)cc1 | n | x | n | 7.1µM | x | n[9.22 µM]
COc1cc(C2c3cc4c(cc3C(OC3OC5COC(C)O[C@@H]5C(O)C3O)C3COC(=O)C23)OCO4)cc(OC)c1O (stereo not given in full) | n | x | n | n | n | x
CCOC(=O)c1sc(N(Cc2ccccc2)C(=O)CSc2nnc(C3CC3)n2N)nc1C | n | n | n | n | 20µM | u
SMILES | GoLoco inh red | PNC inhibitor | HTT ATP protect | ALDH1A1 inh | HPGD block | HTT aggregate
COc1ccc(C2C=C(c3ccc(Br)s3)Nc3ncnn32)cc1OC (stereo not given) | n | u | n[10 µM] | u | n | 11.2µM
O=C(CNC(=S)NC(=O)c1ccccc1Br)c1ccccc1 | n | x | n | 18µM | x | u
CC(Sc1nnc(-c2cccnc2)n1-c1ccccc1F)C(=O)N1CCCc2ccccc21 (stereo not given) | n | n | n[1.9 µM] | n | n | n
O=C(NCc1cccs1)C1CCCN(c2ncccn2)C1 (stereo not given) | n | -86 | n[1.9 µM] | n | n | n
CCc1noc(C)c1C(=O)Nc1sc(C(=O)N(C)C)c(C)c1C(=O)OC | n | n | n | n | n | n
COc1ccc(C(=O)/C=C/c2ccc(OC)c(O)c2)c(F)c1 | n | n | n[10 µM] | n | 31.6µM | n
CCCCCCCCC(=O)NNC(=O)c1c(O)c2ccccc2n(CCC)c1=O | n | x | n | n | x | u
CCCOC(=O)Nc1cccc(C(C)=O)c1 | n | -100 | n[10 µM] | n | 10µM | n
OC(c1ccccc1)C1CN(Cc2ccccc2)CCC1(O)c1ccccc1 (stereo not given) | n | n | n | 20µM | n | n
N#CCCCSc1nnc(CSc2nc3ccccc3s2)n1-c1ccccc1 | n | n | n | n | n | u
O=c1[nH][nH]cc1C=Nc1ccccc1O | n | n | n | u | n | n
COc1cc(NC(=O)CCN2CCN(c3ccccc3F)CC2)cc(OC)c1 | n | n | n[10 µM] | n | n | n
Cc1cccc(C)c1-n1c(C)cc(/C=N\Nc2ccc([N+](=O)[O-])cn2)c1C | n | n | n | 10µM | n | u
CCOC(=O)C(=NCC1CCCO1)NNc1ccccc1Cl (stereo not given) | n | x | n[10 µM] | x | x | n[9.22 µM]
Cc1cc(SCC(=O)NN=C2CCN(C(C)C)CC2)c(C)cc1Br | n | n | x | u | 25µM | n
COc1ccccc1N=Cc1c(C)[nH]n(-c2ccc(C)cc2C)c1=O | n | x | n[10 µM] | u | x | n[9.22 µM]
COc1cccc(OC)c1C(=O)N1CCN(c2ccccn2)CC1 | n | u | n | u | u | n
COC(=O)c1cc(OC)c(OC)cc1NC(=O)CN1CCCCC1 | n | n | n[0.074 µM] | n | n | 0.631µM
Cc1c(O)nc(SCC(=O)Nc2ccc3c4c(cccc24)CC3)n(-c2ccccc2)c1=O | n | -113 | x | u | n | n
C[N+]1(C)CCc2cc(O)c(O)cc2[C@H]1Cc1ccc(O)c(O)c1 | n[14.2 µM] | x | n[10 µM] | n[13.5 µM] | n | x
COC(=O)c1c(NC(=O)c2ccco2)sc(C(=O)N(C)C)c1C | n | -100 | n[10 µM] | u | u | n
NC(=O)CNC(=O)c1ccc(Cl)cc1 | n | x | n[10 µM] | n | x | n[9.22 µM]
O=C(O)C[n+]1ccccc1 | n[14.2 µM] | x | n[10 µM] | n[13.5 µM] | n | x
O=C(NCc1ccc(/C=c2\sc3n(c2=O)CCN=3)o1)C(=O)Nc1ccccc1 | n | x | x | u | x | n
N#C/C(=C\c1c[nH]c2ccccc12)C(N)=O | n | x | n[10 µM] | x | x | n[9.22 µM]
CCc1c(C)sc(NC(=O)C2CCCO2)c1C#N (stereo not given) | n | n | n[10 µM] | 16µM | 28µM | n

Screens deposited in PubChem BioAssay by National Center for Advancing Translational Sciences (NCATS).
